# Tested on: Salmonella enterica serovar Typhimurium 14028s
# Assay: approximate change in surviving CFU after surface colonization relative to water-only control (log10 CFU/mL change); higher = more surviving bacteria (less inhibition of surface colonization)
# Settings: not stated (Biolog proprietary concentration), surface: plastic 96-well plate, 20-24 h at 25 °C
structure (smiles),measurement,setting,value
O[C@@H]1[C@@H](O)[C@@H](O)CO[C@H]1O [L-Arabinose],approximate change in surviving CFU (log10),"Biolog plate: PM1, Biolog well: A2",0.837
O=C(O)CCC(=O)O [Succinic Acid],approximate change in surviving CFU (log10),"Biolog plate: PM1, Biolog well: A5",0.515
C[C@H](O)[C@@H](O)[C@@H](O)[C@H](O)C=O [L-Fucose],approximate change in surviving CFU (log10),"Biolog plate: PM1, Biolog well: B4",1.33
O[C@@H]1[C@H](O)[C@H](O)CO[C@H]1O [D-Ribose],approximate change in surviving CFU (log10),"Biolog plate: PM1, Biolog well: C4",0.172
OC[C@H]1O[C@H](OC[C@H]2OC(O)[C@H](O)[C@@H](O)[C@@H]2O)[C@H](O)[C@@H](O)[C@H]1O (stereo partly drawn) [D-Melibiose],approximate change in surviving CFU (log10),"Biolog plate: PM1, Biolog well: C11",1.82
CCCCCCCC/C=C\CCCCCCCC(=O)OCCOCC(OCCO)C1OCC(OCCO)C1OCCO (stereo not given) [Tween 80],approximate change in surviving CFU (log10),"Biolog plate: PM1, Biolog well: E5",-0.58
O=C(O)CC(Br)C(=O)O (stereo not given) [Bromo Succinic Acid],approximate change in surviving CFU (log10),"Biolog plate: PM1, Biolog well: F6",-0.901
C[C@H](N)C(=O)NCC(=O)O [L-Alanyl-Glycine],approximate change in surviving CFU (log10),"Biolog plate: PM1, Biolog well: G6",0.966
OC[C@H]1OC(O[C@H]2[C@H](O)[C@@H](O)C(O[C@H]3[C@H](O)[C@@H](O)[C@@H](O)O[C@@H]3CO)O[C@@H]2CO)[C@H](O)[C@@H](O)[C@@H]1O (stereo not given in full) [Dextrin],approximate change in surviving CFU (log10),"Biolog plate: PM2, Biolog well: A6",0.665
CC(=O)N[C@H]1[C@H]([C@H](O)[C@H](O)CO)OC(O)(C(=O)O)C[C@@H]1O (stereo not given in full) [N-Acetyl-Neuraminic Acid],approximate change in surviving CFU (log10),"Biolog plate: PM2, Biolog well: B2",1.09
N#C[C@H](O[C@@H]1O[C@H](CO[C@@H]2O[C@H](CO)[C@@H](O)[C@H](O)[C@H]2O)[C@@H](O)[C@H](O)[C@H]1O)c1ccccc1 [Amygdalin],approximate change in surviving CFU (log10),"Biolog plate: PM2, Biolog well: B4",0.966
OC[C@@H](O)C(O)[C@H](O)CO [D-Arabitol],approximate change in surviving CFU (log10),"Biolog plate: PM2, Biolog well: B6",1.37
OC[C@H]1O[C@@](CO)(O[C@H]2O[C@H](CO)[C@@H](O)[C@H](O)[C@H]2O)[C@@H](O[C@H]2O[C@H](CO)[C@@H](O)[C@H](O)[C@H]2O)[C@@H]1O [D-Melezitose],approximate change in surviving CFU (log10),"Biolog plate: PM2, Biolog well: C4",1.16
CO[C@@H]1O[C@H](CO)[C@@H](O)[C@H](O)[C@H]1O [b-Methyl-D-Glucoside],approximate change in surviving CFU (log10),"Biolog plate: PM2, Biolog well: C7",1.33
OC[C@H]1O[C@H](OC[C@H]2O[C@H](O[C@]3(CO)O[C@H](CO)[C@@H](O)[C@@H]3O)[C@H](O)[C@@H](O)[C@@H]2O)[C@H](O)[C@@H](O)[C@H]1O [D-Raffinose],approximate change in surviving CFU (log10),"Biolog plate: PM2, Biolog well: D1",0.494
OC[C@@]12OC[C@@H](O1)[C@@H](O)[C@@H](O)[C@@H]2O [Sedoheptulosan],approximate change in surviving CFU (log10),"Biolog plate: PM2, Biolog well: D3",0.451
CC(O)(CC(=O)O)C(=O)O (stereo not given) [Citramalic Acid],approximate change in surviving CFU (log10),"Biolog plate: PM2, Biolog well: E4",0.687
O=C(O)c1ccccc1O [2-Hydroxy Benzoic Acid (Salicylic Acid)],approximate change in surviving CFU (log10),"Biolog plate: PM2, Biolog well: E6",-1.72
CCCC(=O)C(=O)O [a-Keto-Valeric Acid],approximate change in surviving CFU (log10),"Biolog plate: PM2, Biolog well: E10",-0.966
O=C(O)[C@H](O)[C@@H](O)[C@H](O)[C@H](O)CO[C@H]1O[C@H](CO)[C@H](O)[C@H](O)[C@H]1O [Melibionic Acid],approximate change in surviving CFU (log10),"Biolog plate: PM2, Biolog well: F3",0.3
O=C(O)[C@]1(O)C[C@@H](O)[C@@H](O)[C@H](O)C1 [Quinic Acid],approximate change in surviving CFU (log10),"Biolog plate: PM2, Biolog well: F6",1.09
O=C(O)[C@H](O)[C@@H](O)C(=O)O [L-Tartaric Acid],approximate change in surviving CFU (log10),"Biolog plate: PM2, Biolog well: F12",0.687
O=C(O)[C@@H]1C[C@@H](O)CN1 [Hydroxy-L-Proline],approximate change in surviving CFU (log10),"Biolog plate: PM2, Biolog well: G8",0.622
CC(=O)C(C)O (stereo not given) [3-Hydroxy-2-Butanone],approximate change in surviving CFU (log10),"Biolog plate: PM2, Biolog well: H12",-0.15
NC(N)=O,approximate change in surviving CFU (log10),"Biolog plate: PM3, Biolog well: A5",0.429
N[C@@H](Cc1c[nH]c2ccccc12)C(=O)O [L-Tryptophan],approximate change in surviving CFU (log10),"Biolog plate: PM3, Biolog well: B12",-1.05
NC(=O)NCCC[C@H](N)C(=O)O [L-Citrulline],approximate change in surviving CFU (log10),"Biolog plate: PM3, Biolog well: C10",0.665
CCCCN [N-Butylamine],approximate change in surviving CFU (log10),"Biolog plate: PM3, Biolog well: D7",-2.12
Nc1ccn([C@@H]2O[C@H](CO)[C@@H](O)[C@H]2O)c(=O)n1 [Cytidine],approximate change in surviving CFU (log10),"Biolog plate: PM3, Biolog well: F4",0.386
Oc1nc(O)c2nc(O)[nH]c2n1,approximate change in surviving CFU (log10),"Biolog plate: PM3, Biolog well: G3",1.14
"CCC(N)C(=O)O (racemic) [D,L-a-Amino-N-Butyric Acid]",approximate change in surviving CFU (log10),"Biolog plate: PM3, Biolog well: G7",-0.644
C[C@H](N)C(=O)N[C@H](C(=O)O)[C@@H](C)O,approximate change in surviving CFU (log10),"Biolog plate: PM3, Biolog well: H7",-0.0215
CSCC[C@H](N)C(=O)N[C@@H](C)C(=O)O,approximate change in surviving CFU (log10),"Biolog plate: PM3, Biolog well: H12",0.0214
O=C(O)[C@@H](O)[C@@H](O)[C@H](O)[C@@H](O)C(=O)O [D-Saccharic Acid],approximate change in surviving CFU (log10),"Biolog plate: PM1, Biolog well: A4",0.708
OC[C@H]1OC(O)[C@H](O)[C@@H](O)[C@H]1O (stereo partly drawn) [D-Galactose],approximate change in surviving CFU (log10),"Biolog plate: PM1, Biolog well: A6",1.59
CCC(=O)C(=O)O [a-Keto-Butyric Acid],approximate change in surviving CFU (log10),"Biolog plate: PM1, Biolog well: D7",0.172
OC[C@H]1O[C@@H](O[C@@H]2[C@@H](CO)OC(O)(CO)[C@H]2O)[C@H](O)[C@@H](O)[C@H]1O (mixture of isomers) [Lactulose],approximate change in surviving CFU (log10),"Biolog plate: PM1, Biolog well: D10",1.05
OC[C@H]1O[C@@](CO)(O[C@H]2O[C@H](CO)[C@@H](O)[C@H](O)[C@H]2O)[C@@H](O)[C@@H]1O [Sucrose],approximate change in surviving CFU (log10),"Biolog plate: PM1, Biolog well: D11",0.987
O=C(O)C(O)C(O)C(=O)O (stereo not given) [m-Tartaric Acid],approximate change in surviving CFU (log10),"Biolog plate: PM1, Biolog well: E2",1.04
OC[C@H]1O[C@H](O[C@H]2[C@H](O)[C@@H](O)[C@@H](O[C@H]3[C@H](O)[C@@H](O)[C@@H](O)O[C@@H]3CO)O[C@@H]2CO)[C@H](O)[C@@H](O)[C@@H]1O [Maltotriose],approximate change in surviving CFU (log10),"Biolog plate: PM1, Biolog well: E10",1.82

# Reference: the supplement of paper PMC11738630
